From PubChem BioAssay (NCATS)
Where “and” joins values, the source holds several entries; their conditions need not be identical. Equal values may be shown once. Calls of active or inactive are those of the source. The call rests on the fitted dose curve.

target: Glucocorticoid receptor (Homo sapiens) (UniProt P04150); assay: GR-EFC Redistribution (AID 451); details: CHO-K1 GR-EFC translocation, beta-gal luminescence, 2 h
Text: NIH Molecular Libraries Screening Centers Network [MLSCN]
NIH Chemical Genomics Center [NCGC]
The glucocorticoid receptor (GR) is a cytoplasmic receptor that belongs to the nuclear receptor family of ligand-dependent transcription factors. Upon glucocorticoid binding to its receptor, the glucocorticoid-GR complex translocates into the nucleus, where it binds as a dimer to specific DNA sequences (glucocorticoid response elements), enhancing or suppressing transcription of a wide variety of glucocorticoid-responsive genes. In addition to their important roles in normal physiology and metabolism, glucocorticoids are administered exogenously as treatments for a wide variety of allergic, autoimmune, and neoplastic conditions. Identification of compounds that modulate aspects of GR signalling would be useful in dissecting glucocorticoid response pathways as well as developing GR modulators with more targeted clinical effects.
Traditionally, GR modulators have been identified using receptor binding or direct transactivation assays. However, assays for glucocorticoid-dependent nuclear translocation can also be used to screen for compounds affecting GR signaling.
Immunocytochemical staining has been used to assay for GR translocation, but is not suitable for high throughout screening due to the multiple reagent addition and wash steps required. Recently, a novel cell-based GR assay in Enzyme Fragment Complementation (EFC) format was developed by DiscoveRx (Fremont, CA). The assay uses EFC of b-galactosidase (b-gal) as an indicator of GR-translocation in engineered CHO-K1 biosensor cells. The enzyme acceptor (EA) fragment of b-gal resides in the nucleus , as designed through the use of a proprietary set of sequence additions and modifications. The small peptide enzyme donor (ED) fragment of b-gal is fused directly to the C-terminus of GR, and is localized in the cytoplasm is the absence of receptor signaling. Upon binding to a GR ligand, the complex translocates to the nucleus, where intact enzyme activity is restored by complementation and b-gal activity is detected. We optimized this GR-EFC assay in homogenous 1536-well plate assay format for high throughput screening.
NCGC Assay Protocol Summary:
CHO-K1 cells stably expressing NLS-enzyme acceptor fragment (EA) of b-gal and GR-enzyme donor (ED) fragment of b-gal were maintained in F12 medium (Invitrogen, Carlsbad, CA) at 37 Celsius degrees under a humidified atmosphere containing 5% CO2 and 95% air. The medium contained 10% FBS, 2 mM L-glutamine, 50 U/ml penicillin 50 ug/ml streptomycin, and 250 ug/ml hygromycin and 500 ug/ml G418 (Invitrogen).
GR-translocation was measured beta-gal enzyme activity using the PathHunter Detection Kit containing cell membrane permeablizing reagent and beta-gal substrate (DiscoveRx, Fremont, CA). All compounds were screened as titrations from 0.6 nM to 46 uM final concentration. The assay was performed in 1536-well format as follows:
5 uL cell suspension (1,000 cells)/well
Incubation at 37 Celsius degrees for two hours
1.25 uL 1X detection buffer from the kit supplied by DiscoveRx
Incubation at room temperature for one hour
Read plate in luminescence mode in ViewLux plate reader (PerkinElmer)
Keywords: NIH Roadmap, MLSCN, MLI, MLSMR, GR-EFC, GREFC, qHTS, NCGC
Potency means the concentration at half of the fitted maximal effect.

Sequence of Glucocorticoid receptor (Homo sapiens) (P04150 whole entry, looked up): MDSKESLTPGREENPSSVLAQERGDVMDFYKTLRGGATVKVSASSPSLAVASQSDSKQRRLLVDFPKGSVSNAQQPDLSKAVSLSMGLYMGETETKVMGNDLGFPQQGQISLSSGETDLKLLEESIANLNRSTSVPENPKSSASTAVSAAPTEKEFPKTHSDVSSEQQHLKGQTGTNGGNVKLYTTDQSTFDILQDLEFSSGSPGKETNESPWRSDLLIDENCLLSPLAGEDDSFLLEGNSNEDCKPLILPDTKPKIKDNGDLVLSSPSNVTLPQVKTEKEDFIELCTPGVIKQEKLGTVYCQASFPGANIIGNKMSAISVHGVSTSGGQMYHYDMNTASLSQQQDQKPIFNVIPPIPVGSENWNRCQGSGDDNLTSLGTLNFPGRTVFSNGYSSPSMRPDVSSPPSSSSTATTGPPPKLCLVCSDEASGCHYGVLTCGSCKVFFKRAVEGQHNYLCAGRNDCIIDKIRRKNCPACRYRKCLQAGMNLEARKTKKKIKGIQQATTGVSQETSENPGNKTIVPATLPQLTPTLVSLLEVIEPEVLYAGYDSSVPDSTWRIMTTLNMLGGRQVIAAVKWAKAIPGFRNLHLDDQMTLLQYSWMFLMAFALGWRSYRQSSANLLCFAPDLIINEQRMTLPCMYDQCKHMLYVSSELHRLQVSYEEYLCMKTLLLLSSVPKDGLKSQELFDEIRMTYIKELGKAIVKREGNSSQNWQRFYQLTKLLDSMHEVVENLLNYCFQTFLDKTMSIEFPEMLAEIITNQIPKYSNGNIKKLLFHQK

SMILES | Potency
Cc1cc2nc3c(=O)[nH]c(=O)nc-3n(CC(O)C(O)C(O)CO)c2cc1C (centres undefined) | > 20.6 µM (inactive) and > 46 µM (inactive)
COc1nccc(-c2c(-c3ccc(F)cc3)ncn2C2CCC(O)CC2)n1 (centres undefined) | > 46 µM (inactive)
Clc1ccc(COC(Cn2ccnc2)c2ccc(Cl)cc2Cl)c(Cl)c1 (centres undefined) | > 20.6 µM (inactive)
CN(C)CCN(Cc1ccc(Cl)cc1)c1ccccn1 | > 20.6 µM (inactive)
COc1ccc(CCN(C)CCCOc2ccc(S(=O)(=O)c3[nH]c4ccccc4c3C(C)C)cc2)cc1OC | > 46 µM (inactive)
NC(=O)c1nnn(Cc2cc(Cl)c(C(=O)c3ccc(Cl)cc3)c(Cl)c2)c1N | > 9.22 µM (inactive)
CCCCC[C@H](O)C=C[C@H]1[C@H](O)CC(=O)[C@H]1CCCCCCC(=O)O | > 46 µM (inactive)
CN1CCN2c3ncccc3Cc3ccccc3C2C1 (centres undefined) | > 46 µM (inactive)
O=S(=O)(O)c1ccc2cc(N=Nc3cc(S(=O)(=O)O)c4cccnc4c3O)ccc2c1 | > 9.22 µM (inactive)
CCC(=C(CC)c1ccc(O)cc1)c1ccc(O)cc1 | > 20.6 µM (inactive)
CN(C)c1ccccc1CN1CCCN(Cc2ccccc2N(C)C)C1c1ccncc1 | > 9.22 µM (inactive)
C=C1c2cccc(O)c2C(O)=C2C(=O)[C@@]3(O)C(O)=C(C(N)=O)C(=O)[C@@H](N(C)C)[C@@H]3[C@@H](O)[C@H]12 | > 20.6 µM (inactive)
O=c1cc(-c2ccc(O)c(O)c2)oc2cc(O)cc(O)c12 | > 20.6 µM (inactive) and > 46 µM (inactive)
Cc1ccc(NC(=O)c2cccc(N(C)C)c2)cc1NC(=O)c1ccc(O)cc1 | > 46 µM (inactive)
CC1C(=O)OC2C(O)C34C5CC(C(C)(C)C)C36C(OC(=O)C6O)OC4(C(=O)O5)C12O (centres undefined) | > 46 µM (inactive)
CN[C@H]1[C@@H](O[C@@H]2[C@H](O[C@@H]3[C@@H](O)[C@@H](O)[C@@H](N=C(N)N)[C@@H](O)[C@@H]3N=C(N)N)O[C@H](C)[C@@]2(O)C=O)O[C@@H](CO)[C@@H](O)[C@H]1O | > 20.6 µM (inactive)
CCCCC(C=O)NC(=O)C(CC(C)C)NC(=O)OCc1ccccc1 (centres undefined) | > 46 µM (inactive)
Cc1cc(NC(=O)Nc2ccc(N(C)C)cc2)c2cc(F)cc(F)c2n1 | > 46 µM (inactive)
NS(=O)(=O)c1cc(Cl)c(Cl)c(S(N)(=O)=O)c1 | > 20.6 µM (inactive)
